Source: PubChem (The Scripps Research Institute Molecular Screening Center)
A selection: hits, their analogues and other compounds. The true share with any hit is near 3.5%.
MITF primary: inhibitors of human MITF; AlphaScreen MITF homodimerization, bead proximity signal; inhibition, % at 2.6 µM; 0.91% of 650,000 active; in the data active means inhibition above about 50%;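 further: 0% = vehicle wells with protein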
TEAD-YAP block: TEAD-YAP interaction inhibition | HEK-TIYL cells, TEAD-Gal4/YAP UAS-luciferase luminescence | inhibition, % at 9.12 µM | 1.4% of 640,000 active | AID 1259422; in the data active means inhibition above about 32%;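 further: 0% = median of test compound wells and 100% = reference inhibitor wells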
FBW7 activator: human FBW7 E3 ligase activation, primary screen | Q969H0 | AlphaScreen FBW7–phospho-cyclin E peptide binding, activator screen | normalized activity (activation), % at 26.1 µM | 0.13% of 650,000 active | AID 1259310; in the data active means normalized activity above about 1.9%;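 further: purified mutant Fbw7 with reduced substrate affinity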
GPR151 ag: activates the human receptor GPR151; 1% of 650,000 active; PathHunter beta-arrestin GPR151 cells, luminescence; activation, % at 11.2 µM; Q8TDV0; in the data active means activation above about 4.9%;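 further: 0% = median of compound wells and 100% = cells with positive control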
GPR151 confirm: confirmation of human GPR151 activators. shares compounds with GPR151 ag. GPR151 PathHunter beta-arrestin cells, luminescence, 90 min; % of EA-reagent control over plate median. activation, % at 11.2 µM. 6,700 tested, under 10 active. AID 1508609;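 active means mean percent activation across replicates above the confirmation screen cutoff of 4.91%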
GPR119 ag: GPR119 activation, counter-screen for GPR151 activators; GPR119 PathHunter beta-arrestin cells, luminescence, 90 min; 0 = compound-well median, 100 = enzyme-acceptor control; activation, % at 11.2 µM; AID 1508611; shares compounds with GPR151 ag; 0.3% of 6,700 active;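 active means mean percent activation in the counterscreen above 29.09%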;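 further: counterscreen on off-target GPR119 to flag nonselective hits from the GPR151 activator screen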
Target sequence (Q8TDV5 whole entry, looked up): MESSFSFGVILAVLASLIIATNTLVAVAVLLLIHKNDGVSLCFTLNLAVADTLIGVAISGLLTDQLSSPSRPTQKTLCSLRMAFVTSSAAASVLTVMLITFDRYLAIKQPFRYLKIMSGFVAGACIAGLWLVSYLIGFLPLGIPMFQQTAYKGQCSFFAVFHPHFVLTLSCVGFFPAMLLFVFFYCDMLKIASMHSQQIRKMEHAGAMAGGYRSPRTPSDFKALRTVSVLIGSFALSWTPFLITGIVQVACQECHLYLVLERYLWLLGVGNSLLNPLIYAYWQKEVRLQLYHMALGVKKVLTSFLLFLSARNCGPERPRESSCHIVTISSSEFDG
* = called active by the depositor; x = no result shown; ! = repeats disagree.

SMILES	MITF primary	TEAD-YAP block	FBW7 activator	GPR151 ag	GPR151 confirm	GPR119 ag
CCOc1ccc(-n2nnnc2SCC(=O)N2CCOCC2)cc1	-13.9	3.4	-0.1	5.3*	0.0	5.6
CCOc1cccc(CN2CCC(C(=O)NCc3ccccn3)CC2)c1O	53.6*	8.1	-0.1	8.7*	-1.0	-2.6
O=C(/C=C/c1ccc(F)cc1)NC1CCCCC1	12.3	-70.3	0.3	-1.1	x	x
O=c1c(CN2CCCCC2)coc2ccc(Cl)cc12	1.8	-6.8	-0.1	-1.0	x	x
Clc1cccc(Nc2nc(-c3cccnc3)cs2)c1Cl	-14.1	-40.9	0.1	-0.8	x	x
CCOC(=O)c1[nH]c(=O)[nH]c1CSc1nc2ccccc2[nH]1	-15.4	-0.9	0.0	10.6*	0.8	5.6
COc1ccc(/C=C(\C#N)c2nc(-c3ccc(Cl)cc3)cs2)cc1OC	2.9	-6.3	-0.2	0.7	x	x
CCCS(=O)(=O)c1c(S(=O)(=O)CCC)c2ccccn2c1C(=O)c1ccc(OC)cc1	17.5	-5.9	0.0	1.3	x	x
Cc1ccc(N(CC(=O)Nc2ccccc2C(C)C)S(C)(=O)=O)cc1	10.0	1.6	0.2	6.5*	1.2	4.7
COc1ccccc1NC(=O)c1sc(NC(=O)c2ccc3c(c2)OCO3)c(C#N)c1C	13.4	2.0	0.9	1.1	x	x
Cc1ccc(OCCNC(=O)C(=O)Nc2ccccc2F)cc1C	0.7	1.1	0.0	5.2*	0.8	-2.6
N#Cc1ccc(/C=N/NC(=O)c2cccc(NC(=O)c3ccc(F)cc3)c2)cc1	1.2	-4.9	0.7	-0.7	x	x
CSc1nc(C(=O)N2CCc3nnc(CNC(=O)c4cccc(F)c4)n3CC2)cs1	8.7	2.8	0.0	5.2*	0.7	4.0
COc1ccc(-n2nc3ccc(NC(=O)c4ncn[nH]4)cc3n2)cc1Cl	9.3	-0.5	0.0	5.0*	-0.3	-2.0
CCOC(=O)c1ccc(NC(=O)CC2COc3ccccc3O2)cc1 (stereo not given)	5.6	7.9	-0.1	5.8*	0.7	1.1
CCc1ccc(NC(=O)Cn2nnc(-c3c(F)cccc3Cl)n2)cc1	-1.6	-7.8	0.0	0.7	x	x
CCOc1cc(C2CC(=O)NC3=C2C(=O)CC(c2ccc(OC)c(OC)c2)C3)ccc1O (stereo not given)	17.5	-1.2	0.2	6.3*	0.0	1.2
Cc1c(CCO)sc[n+]1CC(=O)OC1CC(C)CCC1C(C)C (stereo not given)	-1.7	1.2	-0.1	5.4*	0.9	15.0
Cc1ccc2nc(-c3cc(N)ccc3Cl)oc2c1	-7.3	-25.6	-0.1	-6.0	x	x
O=C(COC(=O)c1cccc(S(=O)(=O)N2CCCC2)c1)Nc1cccc2nsnc12	-4.7	3.1	0.0	0.1	x	x
O=C1NC(=Nc2ccccc2Cl)S/C1=C\c1ccc(Cl)cc1Cl	-3.7	-8.3	-0.1	-2.2	x	x
CCn1nc2c3c(C)c(C)sc3nc(C(C)C)n2c1=O	4.7	6.3	-0.1	1.8	x	x
CCOc1ccc(-n2nc(C(=O)NCc3ccc(F)cc3)c3ccccc3c2=O)cc1	0.7	-0.1	0.0	6.4*	-0.4	0.8
c1ccc(Nc2cc(Nc3ccc(N4CCOCC4)cc3)ncn2)cc1	23.5	-15.9	0.2	1.5	x	x
CN(CCC#N)S(=O)(=O)c1ccc2[nH]cc(C(=O)NCc3ccc4c(c3)OCO4)c(=O)c2c1	-2.9	-9.0	0.0	-0.5	x	x
SMILES	MITF primary	TEAD-YAP block	FBW7 activator	GPR151 ag	GPR151 confirm	GPR119 ag
CCNC(=O)C(=O)NCC1OCCCN1S(=O)(=O)c1ccccc1 (stereo not given)	1.8	0.3	0.1	5.2*	-0.2	-9.1
Cc1c(Cl)cccc1NC(=O)C(=O)NCC(O)c1ccccc1 (stereo not given)	-1.6	-6.0	-0.1	7.3*	-0.2	10.1
C=CCc1cc(/C=C2/C(=O)NC(=O)N(c3ccc(OCC)cc3)C2=O)ccc1O	16.0	8.4	0.2	9.3*	0.6	-2.3
C/C(=N\NC(=O)c1ccc(F)cc1)c1ccc([N+](=O)[O-])cc1	10.1	-25.1	-0.1	8.1*	-1.0	-14.2
Cc1nc(N2CCCC2)c2ccsc2n1	2.8	-3.5	0.0	0.6	x	x
COC(=O)C1=C(C)NC(=O)NC1c1cc(OC)c(O)c([N+](=O)[O-])c1 (stereo not given)	5.1	-16.7	0.0	1.1	x	x
Cn1c(SCC(=O)Nc2ccc(Br)cc2)nnc1-c1ccc(N)cc1	2.8	16.9	-0.2	5.3*	0.9	8.0
CC1C(=O)NN=C1C(=O)N/N=C\C=C\c1ccccc1 (stereo not given)	11.3	-10.2	-0.3	0.2	x	x
COCCNc1nnc(SCc2csc(-c3ccc(Cl)cc3)n2)s1	-6.2	-12.9	0.0	-0.3	x	x
C=C(C)CN1C(=O)NC(CC)(C2CCN(Cc3ccccc3C)CC2)C1=O (stereo not given)	18.3	-24.6	0.5	-0.3	x	x
CCN1CCN(C(=O)NCc2noc3ccc(C)cc23)CC1	6.9	9.1	-0.1	-0.7	x	x
CCc1cccc(CC)c1NC(=O)CN1C(=O)NC2(CCCCC2C)C1=O (stereo not given)	-4.7	0.0	-0.1	6.2*	0.7	0.1
COC(=O)c1ccc(-n2c(C)ccc2C)cc1	-2.2	-2.5	-0.1	1.5	x	x
COCc1c(C(=O)N/N=C/c2ccc(Cl)cc2)nnn1-c1nonc1N	5.7	4.4	0.1	-0.5	x	x
Cc1ccc(C2C3C(=O)N(C)C(=O)C3ON2c2ccccc2)cc1 (stereo not given)	4.3	-2.8	-0.1	9.3*	-0.1	-4.2
CCOCCCNC(=O)c1ccc2c(c1)nc(C)n2-c1cc(C)ccc1OC	-3.0	15.4	0.0	2.2	x	x
COc1cc(NC(=S)N2CCN(c3ccccn3)CC2)cc(OC)c1	-1.6	-5.6	-0.4	11.0*	-0.3	2.5
O=C(N/C(=C\c1cccc([N+](=O)[O-])c1)C(=O)N1CCOCC1)c1ccco1	6.0	4.4	-0.1	6.9*	0.8	4.3
C/C(=N/NC(N)=O)c1cc(C(C)(C)C)cc2c1CCC2(C)C	5.1	-11.4	0.1	2.3	x	x
CN(C)c1cccc(C(=O)OCC(=O)c2cc3ccccc3o2)c1	7.8	18.3	0.2	5.2*	-1.1	-4.8
C/C=C/C(=O)Nc1nnc(-c2cccnc2)s1	7.4	14.3	1.0	-1.7	x	x
CCOC(=O)c1ccc(NC(=O)CN2C(=O)C3C4C=CC(C5CC45)C3C2=O)cc1 (stereo not given)	24.9	4.9	0.9	7.0*	0.6	3.8
COc1ccccc1CNC1CCCN(c2nc(C)c3cc(F)ccc3n2)CC1 (stereo not given)	7.0	-1.3	0.3	5.4*	0.4	14.1
CS(=O)(=O)C1=NN2C(=N)/C(=C\c3ccc(Br)cc3)C(=O)N=C2S1	2.4	-17.4	0.1	-1.8	x	x
Cc1cc(Br)ccc1NC(=O)NCc1noc2ccccc12	-0.1	-3.7	-0.1	6.1*	-1.0	5.6
